Where a name gives a salt, the structure may show the parent alone.
What was measured:
Conditions in all cases: 10 µM; exposure time 6 h
[1] = test system: Danio rerio larvae (5 dpf); test: difference in excitability vs DMSO (percentage points); higher = more excitable than DMSO
In short: (§1)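 In 96-well plates, 48 wild-type zebrafish larvae aged 5 dpf per compound received 100 µL egg water with library compound at 10 µM final for 6 h. Three hours into this, a 3-h programme of moving lines and 100 ms, 400Hz tones ran at 28.5 ℃ while plates were photographed every 6 s. Z-LaP Tracker scored the behaviours, and each is given as the compound mean minus the vehicle control mean in percentage points.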

[2] = test system: Danio rerio larvae (5 dpf); test: difference in startle response vs DMSO (percentage points); higher = stronger startle than DMSO
In short: as §1

[3] = test system: Danio rerio larvae (5 dpf); test: difference in activity during first hour vs DMSO (percentage points); higher = more activity than DMSO
In short: as §1

[4] = test system: Danio rerio larvae (5 dpf); test: difference in habituation to acoustic stimuli vs DMSO (percentage points); higher = more habituation than DMSO
In short: as §1

[5] = test system: Danio rerio larvae (5 dpf); test: difference in combined optomotor response to red, green and blue moving lines vs DMSO (percentage points); higher = stronger optomotor response than DMSO
In short: as §1

| Structure (SMILES) | difference in excitability [1] | difference in startle response [2] | difference in activity during first hour [3] | difference in habituation to acoustic stimuli [4] | difference [5] |
| --- | --- | --- | --- | --- | --- |
| CCCCCOc1ccc(-c2cc(-c3ccc(C(=O)N[C@H]4C[C@@H](O)[C@@H](O)NC(=O)[C@@H]5[C@@H](O)[C@@H](C)CN5C(=O)[C@H]([C@H](O)CC(N)=O)NC(=O)[C@H]([C@H](O)[C@@H](O)c5ccc(O)c(OS(=O)(=O)O)c5)NC(=O)[C@@H]5C[C@@H](O)CN5C(=O)[C@H]([C@@H](C)O)NC4=O)cc3)no2)cc1 [Micafungin (sodium salt)] | -4.69 | -8.33 | 19.8 | -1.44 | -1.06 |
| COC(=O)Nc1nc2cc(C(=O)c3ccccc3)ccc2[nH]1 [Mebendazole] | 9.6 | -4.07 | 8.64 | 0.057 | 4.46 |
| CC(C(=O)O)c1ccc(-c2ccccc2)c(F)c1 (racemic) [(±)-Flurbiprofen] | 17.6 | -8.24 | 15 | -6.69 | -3.74 |
| CC(=O)OCC(=O)[C@@]1(O)CC[C@H]2[C@@H]3CCC4=CC(=O)CC[C@]4(C)[C@@]3(F)[C@@H](O)C[C@@]21C [Fludrocortisone Acetate] | -4.21 | 4.97 | -1.84 | 0.633 | 1.96 |
| NCC(=O)CCC(=O)O [5-Aminolevulinic Acid (hydrochloride)] | 11.2 | 1.8 | 1.6 | -2.9 | 2.93 |
| CCN1CCN(C(=O)N[C@@H](C(=O)N[C@@H]2C(=O)N3[C@@H]2SC(C)(C)[C@@H]3C(=O)O)c2ccccc2)C(=O)C1=O [Piperacillin (sodium salt)] | 2.92 | 2.6 | 14.2 | -3.02 | 5.57 |
| CC(=O)Nc1cccc(-n2c(=O)n(C3CC3)c(=O)c3c(Nc4ccc(I)cc4F)n(C)c(=O)c(C)c32)c1 [Trametinib] | 9.81 | 0.301 | 6.06 | 2.09 | 6.51 |
| C[C@@H]1[C@H](O)[C@@H](C)/C=C/C=C/C=C/C=C/C=C/C=C/C=C/[C@H](O[C@@H]2O[C@H](C)[C@@H](O)[C@H](N)[C@@H]2O)C[C@@H]2O[C@](O)(C[C@@H](O)C[C@@H](O)[C@H](O)CC[C@@H](O)C[C@@H](O)CC(=O)O[C@H]1C)C[C@H](O)[C@H]2C(=O)O [Amphotericin B] | -0.355 | 0.384 | 4.13 | -0.401 | 1.13 |
| CCN1CCN(Cc2ccc(Nc3ncc(F)c(-c4cc(F)c5nc(C)n(C(C)C)c5c4)n3)nc2)CC1 | 21.9 | 1.59 | -3.04 | 0.786 | 2.57 |
| Nc1ccc(S(=O)(=O)c2ccc(N)cc2)cc1 [Dapsone] | 4.16 | 3.11 | 2.88 | 2.23 | 1.86 |
| C/C=C1\NC(=O)[C@H]2CSSCC/C=C/[C@H](CC(=O)N[C@H](C(C)C)C(=O)N2)OC(=O)[C@H](C(C)C)NC1=O [Romidepsin] | 2.86 | -0.00342 | 21 | 0.496 | 8.55 |
| NC(=O)[C@@H]1CC[C@@H]2CN1C(=O)N2OS(=O)(=O)O [Avibactam (sodium salt)] | 1.97 | 0.773 | 5.58 | 4.75 | 6.37 |
| Cc1cccc(CN2CCN(C(c3ccccc3)c3ccc(Cl)cc3)CC2)c1 (stereo not given) [Meclizine (hydrochloride)] | 6.31 | -8.4 | 21.1 | -9.92 | -14.3 |
| CO[C@H]1/C=C/O[C@@]2(C)Oc3c(C)c(O)c4c(O)c(c(/C=N/N5CCN(C6CCCC6)CC5)c(O)c4c3C2=O)NC(=O)/C(C)=C\C=C\[C@H](C)[C@H](O)[C@@H](C)[C@@H](O)[C@@H](C)[C@H](OC(C)=O)[C@@H]1C [Rifapentine] | 24.8 | -0.153 | -3.15 | 6.16 | 6.78 |
| O=C1NC(c2ccccc2)(c2ccccc2)C(=O)N1COP(=O)(O)O [Fosphenytoin (sodium salt)] | 1.33 | 6.03 | -3.5 | 3.61 | 0.0516 |
| Nc1cc(Cl)c(N=C2NCCN2)c(Cl)c1 [Apraclonidine (hydrochloride)] | 8.82 | 7.97 | -13.7 | -0.961 | -2.54 |
| CCCCc1oc2ccccc2c1C(=O)c1cc(I)c(OCCN(CC)CC)c(I)c1 [Amiodarone (hydrochloride)] | 8.93 | -3.14 | 8.93 | -15.9 | -11.8 |
| CCN[C@H]1C[C@H](C)S(=O)(=O)c2sc(S(N)(=O)=O)cc21 [Dorzolamide (hydrochloride)] | -4.82 | -3.95 | 4.07 | 2.29 | 3.26 |

| Structure (SMILES) | difference in excitability [1] | difference in startle response [2] | difference in activity during first hour [3] | difference in habituation to acoustic stimuli [4] | difference [5] |
| --- | --- | --- | --- | --- | --- |
| C#C[C@]1(O)CC[C@H]2[C@@H]3CCC4=Cc5oncc5C[C@]4(C)[C@H]3CC[C@@]21C [Danazol] | 6.6 | -7.24 | -23.6 | -10.4 | -17.8 |
| Cc1cccc(C)c1OCC(=O)N[C@@H](Cc1ccccc1)[C@@H](O)C[C@H](Cc1ccccc1)NC(=O)[C@H](C(C)C)N1CCCNC1=O [Lopinavir] | 10.5 | -2.95 | -0.504 | -4.82 | -0.255 |
| Cc1nnc(C(C)C)n1C1C[C@H]2CC[C@@H](C1)N2CC[C@H](NC(=O)C1CCC(F)(F)CC1)c1ccccc1 (stereo in doubt) [Maraviroc] | 11.9 | -3.97 | 5.94 | -1.89 | 4.5 |
| Nc1nnc(-c2cccc(Cl)c2Cl)c(N)n1 [Lamotrigine] | 4.96 | -1.15 | -6.88 | 4.75 | 8.87 |
| COc1cccc(N2CCN(C3=Nc4c(F)cccc4[C@H](CC(=O)O)N3c3cc(C(F)(F)F)ccc3OC)CC2)c1 [Letermovir] | 9.24 | -3.2 | 13.2 | -5.75 | -3.3 |
| CCC(=O)O[C@]1(C(=O)CCl)[C@@H](C)C[C@H]2[C@@H]3C[C@H](F)C4=CC(=O)C=C[C@]4(C)[C@@]3(F)[C@@H](O)C[C@@]21C [Halobetasol Propionate] | 12.1 | 1.54 | 3.96 | -4.09 | 3.99 |
| CC(=O)NS(=O)(=O)c1ccc(N)cc1 [Sulfacetamide (sodium salt)] | 9.42 | 1.32 | -8.28 | 4.81 | 7.06 |
| COc1ccc2[nH]c([S+]([O-])Cc3ncc(C)c(OC)c3C)nc2c1 (stereo not given) [Omeprazole] | 14.6 | -0.657 | -0.859 | 0.506 | 5.66 |
| COc1c(C)c2c(c(O)c1C/C=C(\C)CCC(=O)O)C(=O)OC2 [Mycophenolic Acid] | 2.6 | 4.16 | -1.66 | -0.729 | 8.73 |
| NCCCC(O)(P(=O)(O)O)P(=O)(O)O [Alendronate (sodium hydrate)] | -4.92 | 0.325 | -3.96 | -4.98 | 5.9 |
| O=C(c1cc(Cc2n[nH]c(=O)c3ccccc23)ccc1F)N1CCN(C(=O)C2CC2)CC1 [Olaparib] | -5.41 | -4.44 | 2.13 | -3.55 | 4.86 |
| N#Cc1cc(NC(=O)C(=O)O)c(Cl)c(NC(=O)C(=O)O)c1 [Lodoxamide] | 4.92 | 3.04 | -7.99 | 1.72 | 1.61 |
| Cc1ccc(C(=O)c2cc(O)c(O)c([N+](=O)[O-])c2)cc1 [Tolcapone] | 5.24 | -9.07 | 8.3 | -6.19 | -0.989 |
| CC(C(=O)O)c1cccc(Oc2ccccc2)c1 (stereo not given) [Fenoprofen (calcium salt hydrate)] | 5.22 | 0.479 | -0.54 | -2.86 | -2.31 |
| CN1C2CCCC1CC(NC(=O)c1nn(C)c3ccccc13)C2 (stereo not given) [Granisetron (hydrochloride)] | 5.31 | 0.419 | 15 | 0.641 | 7.51 |
| CCCC(=O)O[C@]1(C(=O)COC(C)=O)CC[C@H]2[C@@H]3C[C@H](F)C4=CC(=O)C=C[C@]4(C)[C@@]3(F)[C@@H](O)C[C@@]21C [Difluprednate] | 3.2 | 2.35 | 6.57 | 4.62 | -1.11 |
| CC1CNc2c(cccc2S(=O)(=O)N[C@@H](CCCNC(=N)N)C(=O)N2CC[C@@H](C)C[C@@H]2C(=O)O)C1 (stereo not given in full) [Argatroban] | 3.15 | 2.67 | 19.4 | -4.15 | 3.46 |
| C=CC[N+]1([C@H]2C[C@H]3[C@@H]4CC[C@H]5C[C@H](O)[C@@H](N6CCOCC6)C[C@]5(C)[C@H]4CC[C@]3(C)[C@H]2OC(C)=O)CCCC1 [Rocuronium (bromide)] | 14.3 | -3.01 | -1.74 | 4.51 | -2.53 |

— the supplement of paper PMC10515830
